Source: the supplement of paper PMC12645437, “Orthogonal IMiD-Degron Pairs Induce Selective Protein Degradation in Cells” (ACS Chemical Biology, 2025)
Whole data set: some 8,300 sequences, median “log2 fold change of degron read counts, EGFP-low vs EGFP+ sorted cells (limma voom), compound-induced degradation” near -1.1, cut for the highest 2% near 3.2. What follows is part of a selection rich in the highest values, with near analogues and random picks from the rest.

T1: CRBN, Q96SW2
T1 chain: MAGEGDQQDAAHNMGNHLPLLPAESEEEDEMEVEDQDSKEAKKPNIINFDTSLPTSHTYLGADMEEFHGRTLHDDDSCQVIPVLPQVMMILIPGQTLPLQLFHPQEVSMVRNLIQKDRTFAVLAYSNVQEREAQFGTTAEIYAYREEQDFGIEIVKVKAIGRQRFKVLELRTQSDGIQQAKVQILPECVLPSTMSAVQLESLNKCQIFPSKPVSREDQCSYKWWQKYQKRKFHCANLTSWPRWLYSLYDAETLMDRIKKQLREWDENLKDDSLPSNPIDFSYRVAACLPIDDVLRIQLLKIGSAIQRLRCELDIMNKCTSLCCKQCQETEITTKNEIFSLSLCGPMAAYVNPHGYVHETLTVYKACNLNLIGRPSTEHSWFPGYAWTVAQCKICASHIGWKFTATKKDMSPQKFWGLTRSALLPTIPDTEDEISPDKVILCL

B1: 46F_47K_49D_50V_52G_53A_54D_55F_67L_, Q9UKT9 (peptide)
chain: FKCDVCGADFTQKGNLLRHIKL
B2: 46F_47F_49E_50I_52G_53R_54Y_55F_67L_, Q9UKT9 (peptide)
chain: FFCEICGRYFTQKGNLLRHIKL
B3: 46F_47K_49N_50Q_52G_53R_54G_55F_67L_, Q9UKT9 (peptide)
chain: FKCNQCGRGFTQKGNLLRHIKL
B4: 46F_47S_49D_50Q_52G_53A_54A_55F_67L_, Q9UKT9 (peptide)
chain: FSCDQCGAAFTQKGNLLRHIKL
B5: 46F_47S_49D_50I_52G_53A_54Q_55F_67L_, Q9UKT9 (peptide)
chain: FSCDICGAQFTQKGNLLRHIKL
B6: 46L_47T_49P_50I_52G_53F_54N_55C_67L_, Q9UKT9 (peptide)
chain: LTCPICGFNCTQKGNLLRHIKL
B7: 46F_47S_49E_50I_52G_53H_54Y_55F_67L_, Q9UKT9 (peptide)
chain: FSCEICGHYFTQKGNLLRHIKL
B8: 46F_47L_49E_50I_52G_53H_54L_55F_67L_, Q9UKT9 (peptide)
chain: FLCEICGHLFTQKGNLLRHIKL
B9: 46F_47M_49E_50I_52G_53R_54D_55F_67L_, Q9UKT9 (peptide)
chain: FMCEICGRDFTQKGNLLRHIKL
B10: 46F_47F_49P_50V_52G_53A_54N_55F_67L_, Q9UKT9 (peptide)
chain: FFCPVCGANFTQKGNLLRHIKL
B11: 46F_47E_49D_50V_52G_53A_54N_55F_67L_, Q9UKT9 (peptide)
chain: FECDVCGANFTQKGNLLRHIKL
B12: 46F_47W_49N_50V_52G_53A_54N_55F_67L_, Q9UKT9 (peptide)
chain: FWCNVCGANFTQKGNLLRHIKL
B13: 46F_47V_49D_50V_52G_53A_54N_55F_67L_, Q9UKT9 (peptide)
chain: FVCDVCGANFTQKGNLLRHIKL
B14: 46F_47W_49D_50V_52G_53A_54N_55F_67L_, Q9UKT9 (peptide)
chain: FWCDVCGANFTQKGNLLRHIKL
B15: 46F_47R_49P_50V_52G_53A_54N_55F_67L_, Q9UKT9 (peptide)
chain: FRCPVCGANFTQKGNLLRHIKL
B16: 46F_47I_49P_50V_52G_53A_54N_55F_67L_, Q9UKT9 (peptide)
chain: FICPVCGANFTQKGNLLRHIKL
B17: 46F_47Y_49N_50V_52G_53A_54N_55F_67L_, Q9UKT9 (peptide)
chain: FYCNVCGANFTQKGNLLRHIKL
B18: 46F_47E_49N_50V_52G_53A_54N_55F_67L_, Q9UKT9 (peptide)
chain: FECNVCGANFTQKGNLLRHIKL
B19: 46F_47S_49E_50I_52G_53H_54W_55F_67L_, Q9UKT9 (peptide)
chain: FSCEICGHWFTQKGNLLRHIKL
B20: 46F_47R_49N_50I_52G_53A_54M_55F_67L_, Q9UKT9 (peptide)
chain: FRCNICGAMFTQKGNLLRHIKL
B21: 46F_47K_49P_50I_52G_53H_54G_55F_67L_, Q9UKT9 (peptide)
chain: FKCPICGHGFTQKGNLLRHIKL
B22: 46F_47Y_49P_50V_52G_53A_54K_55F_67L_, Q9UKT9 (peptide)
chain: FYCPVCGAKFTQKGNLLRHIKL
B23: 46F_47S_49E_50V_52G_53A_54H_55F_67L_, Q9UKT9 (peptide)
chain: FSCEVCGAHFTQKGNLLRHIKL
B24: 46F_47E_49E_50I_52G_53A_54M_55F_67L_, Q9UKT9 (peptide)
chain: FECEICGAMFTQKGNLLRHIKL
B25: 46F_47F_49E_50I_52G_53A_54M_55F_67L_, Q9UKT9 (peptide)
chain: FFCEICGAMFTQKGNLLRHIKL
B26: 46F_47C_49E_50I_52G_53A_54M_55F_67L_, Q9UKT9 (peptide)
chain: FCCEICGAMFTQKGNLLRHIKL
B27: 46F_47A_49E_50I_52G_53A_54M_55F_67L_, Q9UKT9 (peptide)
chain: FACEICGAMFTQKGNLLRHIKL
B28: 46F_47H_49E_50I_52G_53A_54M_55F_67L_, Q9UKT9 (peptide)
chain: FHCEICGAMFTQKGNLLRHIKL
B29: 46F_47M_49E_50I_52G_53A_54M_55F_67L_, Q9UKT9 (peptide)
chain: FMCEICGAMFTQKGNLLRHIKL
B30: 46F_47L_49E_50I_52G_53A_54M_55F_67L_, Q9UKT9 (peptide)
chain: FLCEICGAMFTQKGNLLRHIKL
B31: 46F_47Q_49E_50I_52G_53A_54M_55F_67L_, Q9UKT9 (peptide)
chain: FQCEICGAMFTQKGNLLRHIKL
B32: 46F_47G_49E_50I_52G_53A_54M_55F_67L_, Q9UKT9 (peptide)
chain: FGCEICGAMFTQKGNLLRHIKL
B33: 46F_47D_49E_50I_52G_53A_54M_55F_67L_, Q9UKT9 (peptide)
chain: FDCEICGAMFTQKGNLLRHIKL
B34: 46F_47N_49E_50I_52G_53A_54M_55F_67L_, Q9UKT9 (peptide)
chain: FNCEICGAMFTQKGNLLRHIKL
B35: 46F_47W_49E_50I_52G_53A_54M_55F_67L_, Q9UKT9 (peptide)
chain: FWCEICGAMFTQKGNLLRHIKL

Molecular target: T1, CRBN, Q96SW2
Assay: log2 fold change of degron read counts, EGFP-low vs EGFP+ sorted cells (limma voom), compound-induced degradation; higher = more compound-induced degradation of the degron-EGFP fusion; degrons are variants of IKZF1/3 zinc finger 2; compound dose not given here
Conditions: Jurkat, 18 h
[1] = compound: compound 19 (5-tert-butyl-thalidomide)
[2] = compound: compound 22 (5-morpholino-thalidomide)
[3] = compound: compound 33 (diphenyl IMiD analogue)
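Note: pooled lentiviral library of zinc finger degron-EGFP fusions in mCherry-positive Jurkat cells, FACS-sorted after compound exposure, with degron abundance counted by next-generation sequencing.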

Sequence | log2 fold change of degron read counts [1] | log2 fold change of degron read counts [2] | log2 fold change of degron read counts [3] | log2 fold change of degron read counts (compound: thalidomide)
B1 | -2.97 | -3.35 | -3.54 | -2.81
B2 | 0.941 | 0.578 | -0.864 | -0.888
B3 | -2.31 | -2.82 | -2.99 | -2.64
B4 | -0.624 | -1.35 | 0.123 | -2.08
B5 | 1.74 | 1.52 | 0.198 | 0.0774
B6 | -0.006 | 2.04 | 2.24 | 2.86
B7 | -2.13 | -2.82 | -2.44 | -2.99
B8 | -3.49 | -2.55 | -2.84 | -2.4
B9 | -4.1 | -3.78 | -2.1 | -2.87
B10 | 2.53 | 3.51 | 1.89 | 1.22
B11 | -1.89 | -2.52 | 0.03 | -0.264
B12 | 1.2 | 3.53 | 1.36 | -0.0957
B13 | -1.78 | 0.744 | 0.282 | 0.237
B14 | 1.91 | 3.89 | 0.9 | -0.759
B15 | -0.729 | -0.0361 | 1.6 | 1.18
B16 | -1.07 | 2.83 | 1.95 | 2.35
B17 | 0.97 | 2.35 | 0.921 | -0.663
B18 | -2.58 | -1.81 | 0.845 | 0.642

Sequence | log2 fold change of degron read counts [1] | log2 fold change of degron read counts [2] | log2 fold change of degron read counts [3] | log2 fold change of degron read counts (compound: thalidomide)
B19 | -2.92 | -3.14 | -2.71 | -2.77
B20 | -1.41 | -1.24 | -0.539 | -0.171
B21 | -2.34 | -2.29 | -2.14 | -1.69
B22 | 2.58 | 2.82 | 1.14 | 0.354
B23 | 2.19 | 0.401 | 0.505 | 0.0402
B24 | -0.963 | -1.94 | 0.392 | 1.16
B25 | 3.34 | 3.12 | 1.91 | 0.537
B26 | 2.28 | 1.35 | 2.11 | 1.39
B27 | 3.3 | 1.74 | 0.378 | -0.0211
B28 | 2.38 | 1.87 | 1.06 | -0.251
B29 | -0.964 | -0.957 | 1.9 | 0.514
B30 | -0.288 | -1.63 | 0.563 | 0.887
B31 | -0.0508 | 2.24 | 2.45 | 3.57
B32 | 3 | 2.34 | 1.39 | 0.523
B33 | 0.132 | -1.04 | -0.408 | 0.217
B34 | 1.65 | -0.456 | -0.467 | -0.552
B35 | 3.33 | 3.63 | 2.34 | 0.517
